An excerpt weighted towards active compounds, which were near 2.4% of everything screened.
D2 PAM-1: D2 dopamine receptor (human) potentiation; HEK293 T-REx D2, calcium flux, EC20 dopamine potentiation; potentiation, % at 10 µM; hit rate 0.34% among 340,000; AID 485347;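 active = potentiation over 3 SD above the plate norm, cut at about 30% in these data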
Target sequence (P14416 whole entry, looked up): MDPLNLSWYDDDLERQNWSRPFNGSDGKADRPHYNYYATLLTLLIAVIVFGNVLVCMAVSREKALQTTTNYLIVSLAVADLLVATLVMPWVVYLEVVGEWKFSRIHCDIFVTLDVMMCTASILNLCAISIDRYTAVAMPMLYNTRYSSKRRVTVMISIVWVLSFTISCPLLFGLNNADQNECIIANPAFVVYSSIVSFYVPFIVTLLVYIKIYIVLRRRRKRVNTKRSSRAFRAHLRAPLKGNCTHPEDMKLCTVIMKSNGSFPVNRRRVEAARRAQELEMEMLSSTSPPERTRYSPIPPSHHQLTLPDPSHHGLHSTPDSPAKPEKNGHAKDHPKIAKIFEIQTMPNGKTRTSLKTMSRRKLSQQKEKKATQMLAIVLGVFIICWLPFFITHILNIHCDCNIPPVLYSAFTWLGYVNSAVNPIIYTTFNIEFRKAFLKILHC
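Calcium flux readout, no-wash dye, 1 read/s. Inducible HEK293 Trex D2 line, overnight 30 C. Compound alone 180 s (agonist flags), then EC20 dopamine, another 180 s to score potentiation.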
D2 PAM-2: positive allosteric modulators of human D2 dopamine receptor; DiscoveRx D2 beta-arrestin cells, luminescence, 90 min; 100% = 57 uM dopamine signal; hit rate 0.23% among 360,000; potentiation, % (test concentration not listed); P14416; AID 624464; in the data active = potentiation above about 50%
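PathHunter D2 cells, attached overnight at 37 deg C, received compound in DMSO plus dopamine at EC20 (50 nM final) for 90 min at 37 deg C. Beta-arrestin recruitment was read as luminescence after 1 h with detection reagent at ambient temperature.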
B2AR arrestin: agonists driving beta-arrestin recruitment to human beta2-adrenergic receptor; AID 492947; P07550; Potency, µM (series often up to 46.1 µM), hits mostly activators; beta-arrestin recruitment to beta2AR, cell-based reporter; hit rate 0.02% among 330,000; active = well fitted activation curve with a large enough effect; note: nearly all actives have a fitted effect of over 65% in size
D2 antag: D2 dopamine receptor (human) antagonism; hit rate 2% among 340,000; P14416; HEK293 TREx D2 cells, calcium flux, dopamine EC80; inhibition, % at 10 µM; in the data active = inhibition above about 30%; inactive = below that, where a call was filed
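Inhibition of EC80 dopamine-driven calcium flux, recorded kinetically, defines activity here; cells are a tetracycline-induced HEK293 T-REx line expressing force-coupled D2.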
D2 ag-1: agonists of human D2 dopamine receptor (beta-arrestin); activation, % (no concentration beside the values); AID 624465; DiscoveRx PathHunter D2 beta-arrestin, luminescence, 90 min; 100% = 57 uM dopamine signal; hit rate 0.084% among 360,000; P14416; in the data active = activation above about 40%
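Agonist mode: compounds alone added to overnight-plated D2 PathHunter cells for 90 min at 37 C, with 57 uM final dopamine (EC100) defining full response. Beta-arrestin recruitment detected by chemiluminescent reagent, read after 1 h at ambient temperature.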
D2 ag-2: D2 dopamine receptor (human) agonism. activation, % at 2 µM. hit rate 0.53% among 340,000. P14416. HEK293 T-REx D2 cells, calcium flux agonist mode;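 active = activation over 3 SD above normal in the single-dose calcium agonist read, cut at about 30% in these data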
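Tetracycline-induced HEK293 Trex cells with D2 receptor force-coupled to calcium signaling, plated overnight at 30 C and loaded with no-wash calcium dye. Calcium flux read kinetically for 180 s after compound addition; responses flag agonists.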
Hits are given with their value; n = inactive; u = inconclusive; x = not tested or not shown.

SMILES	D2 PAM-1	D2 PAM-2	B2AR arrestin	D2 antag	D2 ag-1	D2 ag-2
Cc1nc2sc(C(c3ccco3)N3CCN(C(c4ccccc4)c4ccccc4)CC3)c(O)n2n1 (stereo not drawn)	32.5	n	n	n	n	n
COc1ccc(C(=O)COC(=O)CCNS(=O)(=O)c2ccc(NC(C)=O)cc2)c(OC)c1	n	n	n	n	n	n
COC(=O)c1cc(C(=O)c2ccc(Cl)cc2Cl)cn1C	38	n	n	n	n	n
CC1CN(CCCSc2ccc(Cl)cc2)CC(C)O1 (stereo not drawn)	n	n	n	n	n	n
CS(=O)(=O)c1ccc(Cl)c(S(=O)(=O)NCc2ccccc2)c1	n	n	n	35.0	n	n
O=C1C2CCCCN2C(=O)N1CCCCN1CCN(c2cccc(Br)c2)CC1 (stereo not drawn)	n	n	n	87	n	40
CC(=O)Nc1ccc(N(C(=O)c2ccco2)C(C(=O)NC2CCCCC2)c2ccccc2)cc1 (stereo not drawn)	n	n	n	37	n	n
COc1ccc(C(=O)C2CCCN(C/C=C/c3ccccc3OC)C2)c(OC)c1 (stereo not drawn)	n	n	u	86	n	n
CCOC(=O)C1(C)CCCN1C(=O)c1ccccc1OC (stereo not drawn)	x	n	x	x	n	x
CCn1c(CC(=O)Nc2ccccc2F)nnc1SCC(=O)NC1CCCCC1	n	n	n	n	n	n
CCCC(=O)N1CCc2cc(OC)c(OC)cc2C1COc1ccc(C(=O)OC)cc1 (stereo not drawn)	n	x	x	x	x	n
O=C1C2CCCN2C(=O)N1CCCCN1CCN(c2ccc(F)cc2)CC1 (stereo not drawn)	n	n	n	40	n	n
CCn1ncc(Br)c1C(=O)Nc1cc([N+](=O)[O-])ccc1C	n	n	n	n	n	n
C=CCn1c(SCn2nnc3ccccc3c2=O)nnc1-c1ccc(F)cc1	n	n	n	n	n	n
CCN(C(=O)CN1C(=O)c2ccc([N+](=O)[O-])cc2C1=O)C1CCCCC1	n	n	n	n	u	n
O=C(NC1CCCC1)c1cccc(Oc2ccccc2)c1	n	n	n	n	n	n
COC(=O)c1cnn(C(=O)c2ccccc2Br)c1N	n	n	n	n	n	n
N/C(Cc1ccc([N+](=O)[O-])cc1)=N\OC(=O)Cc1ccccc1	n	n	n	n	n	n
COCCn1nnnc1CN1CCN2CCCC2C1 (stereo not drawn)	n	n	n	n	n	n
O=C(O)/C(=C\c1cccs1)Sc1nnc(-c2ccc(F)cc2)o1	n	n	n	35.0	n	n
c1ccc(-c2cc3n(c2)CCc2ccccc2-3)cc1	n	n	n	33	n	n
CC(C)CCNC(=O)CN(C(=O)Cn1nnc(-c2ccccc2F)n1)c1cccc2c1CCCC2	x	n	n	x	n	x
O=C(c1cc(-c2ccc(F)cc2)on1)N1CCCCCC1	34	n	n	n	n	n
N#C/C(=C\c1ccc(N2CCCCC2)o1)C(=O)Nc1cccc(Br)c1	n	n	n	n	n	95
COc1ccccc1/C=C/C(=O)c1cc(Br)ccc1OC(=O)c1ccco1	x	n	x	x	n	x
SMILES	D2 PAM-1	D2 PAM-2	B2AR arrestin	D2 antag	D2 ag-1	D2 ag-2
CCOC(=O)c1c(NC(=O)COC)sc(C(C)=O)c1C	n	n	n	n	n	n
Cc1nc(-c2cccc(NC(=O)COc3ccc(Cl)cc3)c2)cs1	n	n	n	70.0	n	n
COc1cc2c(cc1OC)C(=O)C(Br)CC2 (stereo not drawn)	x	n	x	x	46	x
Cc1cc(N2CCN(c3ccccc3)CC2)n2ncnc2n1	n	n	n	n	n	n
CCN(CC)S(=O)(=O)c1cccc(NC(=O)COC(=O)C2=COCCO2)c1	n	n	n	30.5	n	n
CCC1CCCCN1CCCNC(=O)c1cc2c(=O)oc3ccc(C)cc3c2s1 (stereo not drawn)	n	n	n	35.5	n	n
CC(C)(C)c1ccc(C(=O)NC2CCN(Cc3ccccc3)CC2)cc1	n	n	n	54	n	n
COc1ccc(CCNC(=O)C(=O)NCC2CCCN2S(=O)(=O)c2ccc(OC)cc2)cc1 (stereo not drawn)	n	n	n	n	n	n
Cn1c(CN2CCN(c3ccccc3NS(C)(=O)=O)CC2)nc2ccccc21	n	n	n	33	n	n
CCN1CCN(S(=O)(=O)c2ccc(Cl)c(C(=O)NC3CC3)c2)CC1	n	n	n	n	n	n
Cc1c(C)c2ccc(OCC(=O)NCc3ccccn3)cc2oc1=O	n	n	n	n	n	n
O=C(NNS(=O)(=O)c1ccccc1)c1ccncc1	n	n	n	n	n	n
O=C(COc1ccc([N+](=O)[O-])cc1)Nc1ccc2[nH]c(=O)[nH]c2c1	n	n	n	n	n	n
COc1ccc(C(=O)c2sc3nc(C)cc(-c4cccs4)c3c2N)cc1	n	n	n	n	n	n
O=C(Nc1ccccc1C(=O)NC1CC1)c1ccc([N+](=O)[O-])o1	n	59	n	n	u	n
CCn1cc(C(=O)OCc2ccccc2)c(=O)c2ccc(C)nc21	n	n	n	n	n	n
COCCn1c(C)cc(C(=O)Cn2nc(C(=O)O)c3ccccc3c2=O)c1C	n	n	n	32	n	n
CC[N+](C)(C)CC/C=C1/c2ccccc2Sc2ccc(Cl)cc21	n	n	n	n	n	n
Cc1cccc(COc2ccc(-c3cc(C(F)(F)F)n4nc(C)cc4n3)cc2)c1	n	x	x	x	x	n
COCCNC(=O)C1(C)CCCN(C(=O)c2ccc(C(F)(F)F)cc2)C1 (stereo not drawn)	x	n	x	x	n	x
c1ccc2c(c1)OC(CCCN1CCCCC1)c1ccccc1S2 (stereo not drawn)	n	n	n	87.0	n	n
CN(C)CCCNC(=O)/C(=C\c1ccc(-c2cccc([N+](=O)[O-])c2)o1)NC(=O)c1ccccc1	n	n	n	37	n	n
CCC(=O)Nc1cccc(C(=O)c2ccccc2)c1	31.0	n	n	n	n	n
COc1ccc(Cl)cc1NC(=S)N1CCN(c2ccccn2)CC1	n	n	n	35	n	n
Cc1cc(C)c2oc(C(=O)Nc3ccc(S(=O)(=O)Nc4nccs4)cc3)cc(=O)c2c1	n	n	n	n	n	n
CN(C)/C=C1\C=C2C(=O)c3ccccc3N2C1=O	n	n	n	n	n	96
Cc1cc(SCC(=O)N(C)c2c(N)n(Cc3ccccc3)c(=O)[nH]c2=O)nc2ccccc12	n	n	n	38	n	n
Cc1ccc(NC(=O)COC(=O)c2ccc(CN3CCCC3=O)cc2)c(Cl)c1	n	n	n	35	n	n
CS(=O)(=O)c1ccc(-c2csc(C(O)(c3ccccc3)C(F)(F)F)n2)cc1 (stereo not drawn)	x	n	x	x	n	x

Bioassay records deposited in PubChem BioAssay by National Center for Advancing Translational Sciences (NCATS).
